The sample as a whole holds a higher share of hits than the screen did.
Methyltransferases: Primary Screen for Target Class Profiling of Small Molecule Inhibitors of Methyltransferases; purified enzyme, MTase-Glo SAH luminescence; active compounds read low; calls only at 40 µM; actives 3.9% (n = 25,000); AID 1745853, 2022; call rule not given here
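Each enzyme was reacted with SAM and its substrate, with compounds tested once at 40 uM; SAH formed was read by MTase-Glo luminescence.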
MTase-Glo ctr: detection enzyme interference, methyltransferase counter-screen; shares compounds with Methyltransferases; MTase-Glo coupled enzymes, SAH conversion luminescence, no MTase; Potency, µM (top dose mostly 57.3 µM), for the others: at the top dose activity change, negative = inhibition, actives largely listed as inhibitors; actives 6% (n = 180); AID 1745851; active = well fitted inhibition curve with a large enough effect; inconclusive = small, poorly fitted or top-dose-only effect; also: potency is read from the fitted curve at half-maximal effect
An asterisk follows results filed as active; i = inactive; ? = inconclusive; + = active, no number; [ ] = another dose, or the depositor's remark. % is scaled to controls: 0 for no effect and ±100 for the full control effect.

SMILES | Methyltransferases | others
CN1CCC(N2CC[C@H](c3nc4ccc(C(F)(F)F)cc4[nH]3)C2)CC1 | + | MTase-Glo ctr=2%[85.7 µM]
O=C(O)COCCN1CCN([C@H](c2ccccc2)c2ccc(Cl)cc2)CC1 | i
COc1ccc(CN2C(=O)c3cc4sccc4n3CC2(C)C(=O)NC2CCCCC2)cc1OC (configuration not stated) | i
COc1ccc(CN2C(=O)c3cc4ccccc4n3CC2(C)C(=O)NC2CCCCC2)cc1 (configuration not stated) | i
O=C(NCc1cccnc1)c1ccc2c(=O)nc3c(-c4ccc(Cl)cc4)n[nH]n3c2c1 | i
COc1ccc(N2CCN(C(=O)c3cc(NC(C)=O)cc4nc(C)ccc34)CC2)cc1 | + | MTase-Glo ctr=1%
Cc1cc(N2CCN(Cc3nnc(C4CC(N)C4)n3C)CC2)cc(C)n1 (configuration not stated) | i
CC12CCC3c4ccc(OC5OC(C(=O)O)C(O)C(O)C5O)cc4CCC3C1CCC2O (configuration not stated) | i
O=C(Nc1nc2ccccc2n1CCc1ccccc1)c1ccccc1 | i
COc1ccc(-c2cc(C(=O)NCc3cccnc3)c3c(c2)N(C)CCO3)cc1OC | + | MTase-Glo ctr=5%[85.7 µM]
COCCNc1cc(-c2noc([C@@H]3CCCN3CC(C)C)n2)ccn1 | + | MTase-Glo ctr=-3%[85.7 µM]
CC(CCc1ccc(O)cc1)O[C@@H]1O[C@H](CO[C@@H]2OC(CO)[C@H](O)[C@H]2O)[C@@H](O)[C@H](O)[C@H]1O (some centres not stated) | i
COc1ccccc1CNC(=O)C1(C)Cn2cnc(C(=O)NCc3ccc(C)cc3)c2C(=O)N1C1CC1 (configuration not stated) | i
CCc1nc2cc(N3CCC(C(=O)NCc4cccnc4)CC3)cnc2nc1CC | i
CC(=O)Nc1cc(-c2cc(C(=O)NCc3cccnc3)c3c(c2)N(C)CCO3)ccn1 | + | MTase-Glo ctr=1%[85.7 µM]
CCOC(=O)c1cc2n(n1)CC(C)(C(=O)NC1CCCCCC1)N(c1ccc(C)c(F)c1)C2=O (configuration not stated) | i
COc1ccc(C(=O)Cn2nc3n(Cc4ccc(C)cc4)c(=O)c4ccccc4n3c2=O)cc1OC | i
CC1CCN(S(=O)(=O)c2ccc3c(ccn3CC(=O)NC3CC3)c2)CC1 | i
Nc1nc(C2CC(O)C2)cc(N2CC(N3CCOCC3)C2)n1 (configuration not stated) | i
CCOc1ccc(NC(=O)N2Cc3c(sc4c3CCCC4)-n3cccc3C2c2ccc(F)cc2)cc1 (configuration not stated) | i
Cn1c(=O)n(C)c2cc(S(=O)(=O)N3CCN(c4cccc(Cl)c4)CC3)ccc21 | i
CC1CCC(NC(=O)C2(C)Cn3c(cc4sccc43)C(=O)N2Cc2ccccc2F)CC1 (configuration not stated) | i
COc1ccc(-c2nn(-c3ccccc3C)cc2CN2CCCN(C)CC2)cc1F | i
CC1(C)N=C(c2ccccc2)C(=O)N1CC(=O)N1CCN(c2ccccc2F)CC1 | i
O=S(=O)(O)c1ccc(Nc2ncnc3c2ncn3[C@@H]2O[C@H](CO)[C@@H](O)[C@H]2O)cc1 | i
SMILES | Methyltransferases | others
CC(C)Cn1c(=O)c2ccccc2n2c(SCC(=O)N3CCN(c4ccccc4F)CC3)nnc12 | i
CN1C(=O)c2cc3ccccc3n2CC1(C)C(=O)NCC(=O)NCc1ccccc1 (configuration not stated) | i
COc1ccc(C(=O)Cn2nc3n(CC(C)C)c(=O)c4ccccc4n3c2=O)cc1OC | i
NC(=O)C1CCN(c2nc3c(-c4cccc(F)c4)nnn3c3ccc(Cl)cc23)CC1 | i
O=S(=O)(c1cc(F)ccc1F)N1CCC(n2cc(CCCO)nn2)CC1 | i
COc1ccccc1CN1C(=O)c2cc3sccc3n2CC1(C)C(=O)NC1CCC(C)CC1 (configuration not stated) | i
CCc1cccc(CC)c1NC(=O)c1nn(C)c2c1CCc1cnc(Nc3ccc(C(=O)NC4CCN(C)CC4)cc3OC(F)(F)F)nc1-2 | i
CCc1cc2c(cc3n2CC(C)(C(=O)NC2CCCCC2)N(CCc2ccc(Cl)cc2)C3=O)s1 (configuration not stated) | i
Cn1c(=O)c2ccc(C(=O)NC3CCCC3)cc2n2c(=O)n(CC(=O)Nc3ccccc3Cl)nc12 | i
CCCCN(C)C(=O)c1c(C)sc2ccn(CCC)c(=O)c12 | + | MTase-Glo ctr=-1%
CCc1ccc(CNC(=O)CNC(=O)C2(C)Cn3c(cc4ccccc43)C(=O)N2CC)cc1 (configuration not stated) | i
Cc1ccccc1CN1C(=O)c2cc3sccc3n2CC1(C)C(=O)NC1CCCC(C)C1C (configuration not stated) | i
COc1cc(C(O)C2COC(c3ccc(OC4OC(CO)C(O)C(O)C4O)c(OC)c3)C2CO)ccc1O (configuration not stated) | i
O=C(N[C@H](C1CCNCC1)C1CC(O)C1)c1ccc2nccnc2c1 (some centres not stated) | + | MTase-Glo ctr=3%
COC1CCN(c2cc(-c3ccsc3)nc3c(C)noc23)CC1 | + | MTase-Glo ctr=-5%[85.7 µM]
O=C(CCCc1nc2ccccc2s1)N1CCc2nc3cc(-c4ccccc4)[nH]n3c(=O)c2C1 | i
CC1(C(=O)NC2CCCCC2)Cn2c(cc3occc32)C(=O)N1Cc1ccccc1 (configuration not stated) | i
O=C(O)c1ccccc1Nc1cccc(OCc2ccc3ccccc3n2)c1 | i
O=c1c2ccccc2n2c(SCc3ccc(F)cc3)nnc2n1Cc1ccccc1 | i
CC(C)OCCCn1c(=O)c2ccccc2n2c(=O)n(Cc3ccccc3F)nc12 | i

Source: PubChem BioAssay (National Center for Advancing Translational Sciences (NCATS))
